Assay results: a collection of fitness landscapes (doi:10.1016/j.celrep.2020.107928)
The full ranking holds about 81,000 sequences; the median of “one-hybrid fitness for binding parS DNA” is about -0.17, and the highest 2% start at about 0.51. Only a selection was taken, and the highest values are over-represented in it overall.

B1: Caulobacter ParB omega fusion; a variant is named by its letters at X, in order, B8GW30 (parent)
chain: MESVVVGEPGMSEGRRGLGRGLSALLGEVDAAPAQAPGEQLGGSREAPIEILQRNPDQPRRTFREEDLEDLSNSIREKGVLQPILVRPSPDTAGEYQIVAGERAWRAAQRAGLKTVPIMVRELDDLAVLEIGIIENVQRADLNVLEEALSYKVLMEKFERTQENIAQTIGKSXSHVANXMRLLXLPDEVQSYLVSGELTAXHARAIAAAADPVALAKQIIEGGLSVRETEALARKAPNLSAGKSKGGRPPRVKDTDTQALESDLSSVLGLDVSIDHRGSTGTLTITYATLEQLDDLCNRLTRGI

Variants of: B1
Assay: one-hybrid fitness for binding parS DNA (scaled: cognate 1, non-cognate 0); higher = stronger binding
Conditions: with parS DNA site
How it was run: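 Fitness here means the log change in variant-to-wild-type read ratio between plasmids sequenced before and after selection. That scale was set so cognate equals 1 and non-cognate equals 0. The selection was a bacterial one-hybrid screen of Caulobacter ParB libraries, four specificity codons randomised, in E. coli USO carrying a HIS3 reporter with the site 19 bp from the promoter, grown 48 hours at 37°C on M9-minus-histidine with 0.1 mM IPTG and 5 mM 3-AT.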

one-hybrid fitness for binding parS DNA, 0.347:
RVSM

one-hybrid fitness for binding parS DNA, 0.972:
RVCG

one-hybrid fitness for binding parS DNA, 0.266:
RSAF
RVRF

one-hybrid fitness for binding parS DNA, 0.992:
RSAG
RVNG

one-hybrid fitness for binding parS DNA, 1.02:
RCAG
RVYG

one-hybrid fitness for binding parS DNA, 0.213:
RVYP

one-hybrid fitness for binding parS DNA, 0.46:
RVYN

one-hybrid fitness for binding parS DNA, 0.672:
RGMS

one-hybrid fitness for binding parS DNA, 0.895:
RQQT

one-hybrid fitness for binding parS DNA, 0.604:
RGMG

one-hybrid fitness for binding parS DNA, ≤ 0.2:
NCIC
LPKF
GQSM
WYTC
RQNQ
RQQR
RQNE
RQGD
RQYK
NLLR
RPHV
WPRR
VTAC
DHDY
MGLM
DCQR
HLAT
RQWR
RQLR
RQCD
RQCP
RQWF
FMNC
QHYS
AARS
AYIV
GHTQ
WFQV
RPAG
RDAG
REAG
RPEM
VMQS
RGMD
RGMP
RGMY
RGMM
RGMN
RGMQ
PVHI
HKLN
WWDG
RNHR
DEPC
RVDK
RVWP
RVWH
RVSR
RVDQ
RVNQ
AQKQ
HTYC
VSWE
SPNG
LCPA
LGTD
MNAP
PHSE
DQES
NCWT
RCSE
MTTC
RVHK
RVCR
RVHQ
MWSG

one-hybrid fitness for binding parS DNA, 0.301:
RQLM

one-hybrid fitness for binding parS DNA, 0.847:
RQGT
RQYT

one-hybrid fitness for binding parS DNA, 0.999:
RVSG

one-hybrid fitness for binding parS DNA, 0.955:
RVRG

one-hybrid fitness for binding parS DNA, 0.543:
RGMC

one-hybrid fitness for binding parS DNA, 0.982:
RVWG

one-hybrid fitness for binding parS DNA, 0.702:
RQWT

one-hybrid fitness for binding parS DNA, 0.28:
RQQF

one-hybrid fitness for binding parS DNA, 0.889:
RQNT

one-hybrid fitness for binding parS DNA, 0.318:
RQYM

one-hybrid fitness for binding parS DNA, 0.846:
RQCT

one-hybrid fitness for binding parS DNA, 1.03:
RVHG

one-hybrid fitness for binding parS DNA, 0.86:
RQLT

one-hybrid fitness for binding parS DNA, 0.874:
RVDG

one-hybrid fitness for binding parS DNA, 0.324:
RVNM

one-hybrid fitness for binding parS DNA, 0.249:
RQGH
RVCF

one-hybrid fitness for binding parS DNA, 0.392:
RVRM
